# USP17 inh: blocks human USP17 ubiquitin-rhodamine cleavage. A8MUK1. purified USP17, Ub-rhodamine cleavage fluorescence, 3 h. inhibition, % at 50 µM. 47,000 tested, 6.5% active
# USP30 inh: inhibitors of human USP30 deubiquitinase. 47,000 tested, 5.3% active. Q70CQ3. inhibition, % at 25 µM. purified USP30, Ub-rhodamine cleavage fluorescence
# USP10 inh: blocks human USP10 ubiquitin-rhodamine cleavage. 47,000 tested, 1.1% active. purified USP10, Ub-rhodamine fluorescence, 60 min. Q14694. inhibition, % at 20 µM
# UCHL1 inh: inhibitors of human UCHL1 deubiquitinase. 47,000 tested, 0.2% active. P09936. purified UCHL1, Ub-rhodamine cleavage fluorescence. inhibition, % at 20 µM
# Target sequence (P09936 whole entry, looked up): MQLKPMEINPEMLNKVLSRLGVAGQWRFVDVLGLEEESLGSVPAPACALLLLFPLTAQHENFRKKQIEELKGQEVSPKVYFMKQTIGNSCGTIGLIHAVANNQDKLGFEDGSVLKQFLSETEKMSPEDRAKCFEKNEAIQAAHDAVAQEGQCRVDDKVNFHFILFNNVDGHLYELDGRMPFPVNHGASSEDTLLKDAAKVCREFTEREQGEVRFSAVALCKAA
# USP7 inh: human USP7 deubiquitinase inhibition. inhibition, % at 20 µM. AID 1645854. purified USP7, Ub-rhodamine cleavage fluorescence. 47,000 tested, 0.3% active
# USP8 block: inhibitors of human USP8 deubiquitinase. AID 1645853. purified USP8, Ub-rhodamine cleavage fluorescence, 30 min. P40818. inhibition, % at 20 µM. 47,000 tested, 4.2% active
# * marks the source's active call; other numbers are inactive results; i = inactive; · = no result shown. Most compounds without a hit are left out; they make up all but 12% or so of the library. Cut-off read from the data, not from the text of the source: active = inhibition above about 30%; inactive = the rest.
SMILES,USP17 inh,USP30 inh,USP10 inh,UCHL1 inh,USP7 inh,USP8 block
CO[C@H]1/C=C/[C@@](C)(O)/C=C/C(=O)O[C@H](C)[C@@H](C)CC/C=C/1C,-1,39*,1,1,2,-3
COc1ccc(NC(=O)C2CCCN(S(=O)(=O)N3CCC(C)CC3)C2)cc1 (centres undefined),38*,16,2,-2,-3,15
Cc1ccc(NC(=O)CSc2nc3ncccc3[nH]2)c(C)c1,-12,-37,-1,0,0,-11
CCOC(=O)c1ccc(NC(=O)c2ccc(S(=O)(=O)N3CCc4ccccc4C3)cc2)cc1,33*,50*,13,3,9,10
O=C(Cn1cc(C(=O)C(F)(F)F)c2ccccc21)N1CCc2ccccc21,52*,37*,16,2,10,68*
Cc1cccc(CN2C(=O)N(Cc3ccccc3)S(=O)(=O)c3ccccc32)c1,7,34*,9,7,5,13
CCOC(=O)Cc1nc2ccccc2n(CC2CC2)c1=O,-13,-15,-8,-6,-10,-3
CCOC(=O)c1cc2c(ccn2-c2ccc(F)cc2)n1CC(=O)NC1CCCCC1,25,0,-6,-3,0,27
COc1ccc(C)cc1NCC(=O)Nc1ncc(Cl)c(C)c1Cl,24,-82,-5,-9,-12,36*
N=C1/C(=C/c2cn(Cc3ccc(F)cc3)c3ccccc23)C(=O)N=C2SC(Cc3ccccc3)=NN12,·,-75,34*,-5,11,74*
CCOC(=O)c1cccc(NC(=O)Cc2nc(-c3ccc(OC)cc3)no2)c1,-9,-4,2,-2,4,9
COc1ccc2c(Cl)c(C(=O)Nc3ccc(S(=O)(=O)N(C)Cc4ccccc4)cc3)sc2c1,-2,·,42*,1,9,2
COc1cc(CCNC(=O)Cc2cccc(Br)c2)ccc1OCc1ccccc1,23,48*,3,3,1,14
O=C(CSc1nc2ccccc2n1S(=O)(=O)c1ccc(Br)cc1)Nc1ccc(Br)cc1F,34*,0,7,5,0,14
C[C@H]1C(=O)N(C)[C@@H]2CCN(S(=O)(=O)c3ccco3)[C@@H]2C(=O)N1C,11,14,1,0,4,20
CCOC(=O)N1CCN(C(=O)c2oc3c(c2C)C(=O)CC(C)(C)C3)CC1,-8,0,2,-4,-1,-16
Cc1ccc(CNc2nc(Nc3cccc(C)c3)c3cnn(C)c3n2)cc1,2,-16,5,10,5,0
CCc1nnc(-c2nnc(NCCCN3CCOCC3)c3ccccc23)o1,13,21,0,4,1,2
COc1ccc(S(=O)(=O)N2CCC(c3nc4ccccc4s3)CC2)cc1,7,16,1,0,8,16
Cc1nc(N2CCN(c3ccc(Cl)cc3)CC2)c2oc3ccccc3c2n1,25,23,18,2,12,63*
O=C(CCn1c(=O)c2ccccc2n(Cc2cccc([N+](=O)[O-])c2)c1=O)NCc1ccc2c(c1)OCO2,12,30,3,4,7,22
CC(C)c1ccc(NC(=O)c2c(-c3ccccc3)nnc3ccccc23)cc1,8,24,0,1,5,18
COc1ccc(-c2nc(SCC(=O)Nc3ccc(Cl)cc3F)n[nH]2)cc1,59*,33*,6,-1,-6,-32
Cc1ccc(-c2nnc(NC(=O)C3CCCCC3)o2)c(C)c1,38*,6,14,1,·,0
c1coc(-c2cc3nc(NCc4ccc5c(c4)OCO5)ccn3n2)c1,4,-179,-5,0,11,58*
SMILES,USP17 inh,USP30 inh,USP10 inh,UCHL1 inh,USP7 inh,USP8 block
O=C(Nc1nnc(-c2cccs2)o1)C(c1ccccc1)c1ccccc1,19,45*,13,1,6,-8
Cc1ccc(-n2cc3c(N4CCCC(C(=O)NCC5CCCCC5)C4)ncnc3n2)cc1 (centres undefined),60*,39*,-1,1,-6,0
COc1ccccc1-c1nc(C#N)c(N2CCN(C(=O)c3ccccc3)CC2)o1,24,47*,2,0,-3,9
O=C(CC1C(=O)N(Cc2ccccc2)c2nc3ccccc3n21)Nc1ccccc1 (centres undefined),21,9,5,6,-70,24
O=C(CCc1c[nH]c2ccccc12)Nc1ccc(N2CCOCC2)cc1,60*,33*,22,1,8,8
COCCN(C1CCN(C)CC1)S(=O)(=O)c1ccc(NC(=O)c2cc(OC)c(OC)c(OC)c2)cc1,-6,0,-2,1,-2,-1
COc1ccc(OC)c(C(=O)Nc2ccc3c(c2)NC(=O)C(C)O3)c1 (centres undefined),0,-1,2,1,1,2
Cc1ccc(C(=O)NC(C)c2nc3ccccc3n2CC(=O)N2CCc3ccccc32)cc1 (centres undefined),76*,63*,7,7,-13,63*
CC1CCCCN1c1nc(F)c2c(c1F)S(=O)(=O)CCN2Cc1ccccc1 (centres undefined),57*,-24,-4,5,-3,89*
CCOC(=O)C1CCCN(C(=O)C(=O)c2cn(CC(=O)N3CCCCC3)c3ccccc23)C1 (centres undefined),34*,0,-4,5,2,80*
O=C(Oc1ccc(F)cc1)c1cc(-c2ccc3c(c2)OCCO3)on1,4,0,1,0,-91,55*
Cc1cc(C(Nc2ccccn2)c2ccc(Cl)cc2)c(NC(=O)c2ccco2)s1 (centres undefined),·,-34,-4,1,6,35*
CC(=O)Nc1cc(C(=O)NCCN2CCCCC2)c2ccc(C)nc2c1,-38,-241,-8,-12,-12,4
CC(C)CC1Nc2ccc(C(=O)N3CCN(c4ccccn4)CC3)cc2NC1=O (centres undefined),21,20,4,5,8,53*
O=C(Oc1ccc(-c2cnc3ccccc3n2)cc1)c1ccc(F)cc1,65*,-2,1,1,5,1
Cc1cccc(NC(=O)C(=O)c2cn(CC(=O)N3CCCCC3)c3ccccc23)c1C,11,20,5,2,4,13
O=C(Nc1cccc(N2CCn3c(nc4ccccc43)C2)c1)c1cccc(Br)c1,30*,·,-2,-4,-3,-16
CN(C(=O)c1ccc(Cl)cc1Cl)C1CCS(=O)(=O)C1 (centres undefined),-3,-3,-1,0,-1,-1
NC(=O)COC(=O)c1cccnc1Nc1cccc(C(F)(F)F)c1,-13,-44,2,1,-10,-8
Cc1nc(CNC(=O)c2ccc(-c3noc(C4CC4)n3)cc2)no1,-11,-5,0,0,0,-3
Cc1ccc(Cl)cc1N1CCN(C(=O)CN2Cc3ccccc3C2=O)CC1,11,23,0,2,-1,10

# Screening results (PubChem)
